HPGD block – qHTS Assay for Inhibitors of HPGD (15-Hydroxyprostaglandin Dehydrogenase). actives 4.3% (n = 150,000). Potency, µM, hits mostly inhibitors. purified HPGD, NADH fluorescence kinetic, PGE2 substrate. 15-hydroxyprostaglandin dehydrogenase [NAD(+)] (Homo sapiens), P15428; active means well fitted inhibition curve with a large enough effect, not every such curve was filed as active; inconclusive means small, poorly fitted or top-dose-only effect, or another doubt; inactive means no such curve, though single readings can be large or run the other way
Target sequence (P15428 whole entry, looked up): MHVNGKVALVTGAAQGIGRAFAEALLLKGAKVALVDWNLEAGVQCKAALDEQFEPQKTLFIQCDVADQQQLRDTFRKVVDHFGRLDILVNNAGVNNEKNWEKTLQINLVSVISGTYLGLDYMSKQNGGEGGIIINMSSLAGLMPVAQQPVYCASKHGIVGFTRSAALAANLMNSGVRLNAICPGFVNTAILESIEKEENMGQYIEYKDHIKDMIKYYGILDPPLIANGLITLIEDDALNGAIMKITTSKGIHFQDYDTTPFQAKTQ
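20 nM HPGD preincubated 15 min at room temperature with compound in 50 mM Tris-HCl pH 8, 0.01% Tween 20. Started with 1 mM NAD+ and 30 uM prostaglandin E2; NADH fluorescence (360/450 nm) read 5 times over 30-s intervals, last minus first.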
HTT cytoprotect – qHTS Multiplex Assay to Identify Dual Action Probes in a Cell Model of Huntington: Cytoprotection (ATP); PC12 HTT-Q103 induced, cytoprotection, ATP luminescence, 40 h; Potency, µM (top dose mostly 56.4 µM), hits mostly activators; actives 0.14% (n = 230,000); further: nearly all actives have a fitted effect of over 45% in size
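Quantitative HTS on tebufenozide-induced (100 nM) PC12 cells expressing HTTQ103 exon 1–GFP; compounds tested as a concentration series; survival measured via cellular ATP.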
GoLoco inh red – qHTS Assay for Inhibitors of RGS12 GoLoco Motif Activity (Red Fluorophore); AID 880, 2007; actives 0.44% (n = 230,000); Potency, µM (highest dose often 61.6 µM), most hits filed as inhibitors; Guanine nucleotide-binding protein G(i) subunit alpha-1 (Homo sapiens), P63096; Gai1:RGS12 GoLoco peptide FP, rhodamine, 10 min; active means well fitted inhibition curve with a large enough effect, not every such curve was filed as active; inactive means no such curve, though single readings can be large or run the other way; further: nearly all actives have a fitted effect of over 30% in size
PNC inhibitor – High Content Assay for Compounds that inhibit the Assembly of the Perinucleolar Compartment | PC3M PTB-GFP, PNC prevalence imaging, 16 h; hits give low values | activity change (PNC), negative = inhibition, % at 10 µM | actives 3.1% (n = 140,000) | AID 2417, 2010;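 active means readout at or below -70, meaning at least 70% loss of cells showing the perinucleolar compartment, a nuclear body marking cancer cells; inconclusive means readout between -30 and a set limit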
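Compounds are pinned in duplicate onto adhered PC3M cells stably expressing GFP-tagged PTB and incubated 16 h at 37 C. Cells are then fixed, nuclei stained with Hoechst, and PNC-positive cells counted.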
ALDH1A1 inh – qHTS Assay for Inhibitors of Aldehyde Dehydrogenase 1 (ALDH1A1); Potency, µM (top dose mostly 75.3 µM), hits mostly inhibitors; Purified ALDH1A1, NADH fluorescence, propionaldehyde substrate; Aldehyde dehydrogenase 1A1 (Homo sapiens), P00352; actives 7.3% (n = 220,000); active means well fitted inhibition curve with a large enough effect, not every such curve was filed as active; inconclusive means small, poorly fitted or top-dose-only effect, or another doubt; inactive means no such curve, though single readings can be large or run the other way
Target sequence (P00352 whole entry, looked up): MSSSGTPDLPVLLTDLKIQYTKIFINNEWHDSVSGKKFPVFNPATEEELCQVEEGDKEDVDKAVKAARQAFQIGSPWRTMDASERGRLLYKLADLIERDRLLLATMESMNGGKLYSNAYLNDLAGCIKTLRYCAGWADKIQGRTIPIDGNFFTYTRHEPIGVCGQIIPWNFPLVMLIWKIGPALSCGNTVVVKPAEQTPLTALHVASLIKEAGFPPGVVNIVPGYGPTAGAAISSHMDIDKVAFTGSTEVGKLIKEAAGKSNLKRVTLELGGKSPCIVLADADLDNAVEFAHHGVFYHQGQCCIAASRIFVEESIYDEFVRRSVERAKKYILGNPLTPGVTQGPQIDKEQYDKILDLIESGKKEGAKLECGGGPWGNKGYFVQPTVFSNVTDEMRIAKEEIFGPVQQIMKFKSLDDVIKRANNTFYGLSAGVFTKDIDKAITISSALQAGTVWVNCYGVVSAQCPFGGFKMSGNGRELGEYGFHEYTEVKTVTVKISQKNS
HTT aggregate – qHTS Multiplex Assay to Identify Dual Action Probes in a Cell Model of Huntington: Aggregate Formation (GFP). PC12 HttQ103-GFP aggregates, Acumen cytometry, 40 h. Potency, µM (titrated, usually from 46.1 µM), usual class: inhibitors. actives 1.1% (n = 220,000). AID 1688, 2009; further: nearly all actives have a fitted effect of over 60% in size
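Multiplexed with ATP-based cell death, this channel scores GFP aggregates in PC12 cells expressing inducible HTTex1-Q103-GFP. Induction used 100 nM tebufenozide; compounds were tested in concentration series.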
Hits are given with their value; n = inactive; u = inconclusive; x = no result given; [ ] = dose if it differs, or a comment. Sampled rows, rich in hits. Any-hit rate of the full collection: about 11%. Unless noted, the call rests on the fitted dose curve; in most records, active means well fitted curve in the direction sought with a large enough effect; inconclusive means small, poorly fitted or top-dose-only effect, or another doubt; inactive means no such curve, though single readings can be large; an effect the other way counts as inactive or inconclusive.

SMILES | HPGD block | HTT cytoprotect | GoLoco inh red | PNC inhibitor | ALDH1A1 inh | HTT aggregate
COc1ccc(CNC(=S)Nc2ccccc2-c2ccccc2)cc1 | x | n | n | x | 22µM | n
O=C(CSc1c(Cl)cccc1Cl)N1CCC(c2nc3ccccc3s2)CC1 | n | n | n | n | u | 11µM
C=CC1=C(C)/C(=C/c2[nH]c(Cc3[nH]c(/C=C4\NC(=O)C(C)=C4C=C)c(C)c3CCC(=O)O)c(CCC(=O)O)c2C)NC1=O | n | x | n | x | u | x
COc1ccc(C2C(C(=O)c3ccccc3)N3c4ccccc4C=CC3C2[N+](=O)[O-])cc1 (stereo not given) | x | n | n | x | 25.1µM | 17.8µM
O=C1OC(c2ccccc2)=NC12CC2c1ccc(Cl)cc1 (stereo not given) | 28µM | x | n | n | 28µM | n
CCCn1c(-c2ccc(F)cc2)nc2c(NCCCCN(CC)CC)nc(C)nc21 | u | n | n | x | u | x
C=C(C)C(=O)/C=C/C=C/c1ccccc1 | n | n | n | x | n | x
Cc1cc(Cl)cc(Br)c1OCCCN1C(=O)NC(C)(C)C1=O | n | n | n | -80 | u | n
CN1CCN(C(=O)c2cnn3c(C(F)(F)F)cc(-c4ccc5c(c4)OCO5)nc23)CC1 | 25µM | n | n | n | u | n
COc1ccc(C)cc1NC(=O)C(=O)NCc1ccncc1 | x | n | x | u | 18µM | n
CO/N=C(\c1nonc1N)N1CCN(c2ccc(Cl)cc2[N+](=O)[O-])CC1 | n | n | n | n | n | u
O=C1c2ccccc2CC1Sc1nnc(-c2ccncc2)o1 (stereo not given) | u | n | n | n | 1µM | n
Cn1cnc([N+](=O)[O-])c1Sc1nnc(-c2cccnc2)n1C | n | n[10 µM] | n[14.2 µM] | x | n[13.5 µM] | n[9.22 µM]
O=C(NC(=S)Nc1ccc(Oc2ccccc2)cc1)c1ccc(Cl)cc1 | n | u | n | u | 14.1µM | u
CC(CCc1nc2ccccc2s1)(c1ccc(O)cc1)c1ccc(O)cc1 | u | n[10 µM] | n[14.2 µM] | x | n[13.5 µM] | x
Cc1n[nH]c(C)c1CNCc1c(C(=O)N2CCCCCCC2)nc2ccc(Cl)cn12 | x | n[10 µM] | n | x | x | n[9.22 µM]
Cc1cc(N2CCOCC2)ccc1/C=C1\SC(=O)N(C(C)C)C1=O | n | n | n | n | 5µM | n
COc1ccc2[nH]cc(CC(=O)O)c2c1 | n | x | n | n | n | n
COc1ccc(C(=O)N2CCN(c3cccc(Cl)c3)CC2)cc1 | n | n[10 µM] | n | n | n | n
Cc1ccc(/C=C/C2=NN(Cc3ccccc3)C(=O)CC2)cc1 | u | n | n | n | u | n
COc1ccc(Cc2cnc(N)nc2N)cc1OC | x | n | x | x | x | u
Nc1ncnc(Nc2ccc(F)cc2)n1 | n | x | n | -91 | n | n
CCCc1cc(=O)[nH]c(SCC(=O)c2cc(C)n(-c3c(C)n(C)n(-c4ccccc4)c3=O)c2C)n1 | x | n | n | x | n | n
O=C(Nc1ccc(Cl)cc1)N[C@@H]1c2c(ccc3ccccc23)OC[C@@H]1CO | n | n | n | -106.0 | n | n
Cc1ccc(NS(=O)(=O)c2ccc(NC(=O)C3CCCO3)cc2)cc1 (stereo not given) | n | n | n | n | 22.4µM | u
SMILES | HPGD block | HTT cytoprotect | GoLoco inh red | PNC inhibitor | ALDH1A1 inh | HTT aggregate
O=C(/C(=C\c1ccccc1)c1nc2ccccc2[nH]1)c1ccc(Cl)cc1 | n | n[10 µM] | n | u | n | u
S=C(NCc1cccc(Cl)c1)NC1CCCCC1 | n | x | n | -109 | n | n
NC(=S)NCCC[C@H](N)C(=O)O | x | n | n | x | u | x
O=C1NCCN(Cc2ccc(Cl)c(F)c2)C1CC(=O)N1CCCCO1 (stereo not given) | x | n[10 µM] | n | x | 25µM | n[9.22 µM]
COc1ccc(/C=N/n2c(-c3cc(C)[nH]n3)n[nH]c2=S)cc1 | x | n[10 µM] | n | x | x | n[9.22 µM]
O=C(CCS(=O)(=O)Cc1ccccc1F)N1CCc2ccccc2C1 | n | n | n | n | 3.5µM | n
CN(CCOc1ccc(C[C@H](Nc2ccccc2C(=O)c2ccccc2)C(=O)O)cc1)c1ccccn1 | n | n | n | x | n | x
COC(=O)NC(CC(C)=O)c1cccc(C)c1 (stereo not given) | x | n[10 µM] | x | x | n[13.5 µM] | x
COC(=O)c1cc(C(=O)c2cc(Br)ccc2O)coc1=N | x | n | n | x | n | n
CSC1=C(C#N)C(c2sccc2C)CC(=O)N1 (stereo not given) | x | x | n | x | 10µM | x
COCC(=O)Nc1sc2c(c1C(=O)OC)CCC(C)C2 (stereo not given) | n | n | n | n | u | n
NC(=S)N/N=C/c1cn(-c2ccccc2)nc1-c1cccnc1 | x | n[10 µM] | n | x | n | n[9.22 µM]
Cn1c(=O)c2c(nc(N3CCCCC3)n2CCSc2nc3ccccc3o2)n(C)c1=O | x | n[0.074 µM] | x | x | x | x
CCOCC(=O)Nc1nnc(C2CCCCC2)s1 | n | n[0.074 µM] | n | n | 19µM | n
COc1ccc(S(=O)(=O)N2CCCN(CC(=O)C(C)(C)C)CC2)cc1 | n | n | n | n | 20µM | n
Cc1ccc(-c2nc(NCC3CCCO3)sc2C)cc1 (stereo not given) | x | n[10 µM] | n | x | 28.2µM | n
O=C(CCCCn1c(=O)[nH]c2ccsc2c1=O)NCC1CCCO1 (stereo not given) | 25.1µM | n[1.9 µM] | n | n | n | n
COc1ccc(NC(=O)CNS(=O)(=O)c2ccc(Cl)cc2)cc1OC | n | x | n | -114 | n | n
COc1cccc(-c2ccc3ncnc(NCc4cnc(C)cn4)c3c2)c1 | x | n | n | x | n | x
S=c1[nH]nc(COc2ccc(Cl)cc2)n1Cc1ccccc1 | x | x | n | x | n | x
O=C(OCC(=O)N1CCN(S(=O)(=O)c2ccccc2)CC1)c1ccc([N+](=O)[O-])o1 | x | n[10 µM] | n | x | 20µM | n
CC(C)(C)c1ccc(-c2nnc(N)o2)cc1 | x | n[10 µM] | n | x | n | n[9.22 µM]
C=CC[C@@H]1C=C[C@H](O/N=C(\C)CCN2CCCc3nc(C)c(C)cc32)[C@H](CO)O1 | x | n[10 µM] | x | x | u | x
CCOC(=O)CN1N=C(/C=C/c2ccc(OC)cc2)CCC1=O | n | n | n | n | u | n
CC[C@H](C)[C@H](NC(=O)[C@H](C)NC(=O)[C@H](CC(N)=O)NC(=O)[C@H](CCCCN)NC(=O)[C@H](Cc1ccccc1)NC(=O)[C@H](CC(C)C)NC(=O)[C@@H](NC(=O)[C@@H](NC(=O)[C@H](CC(C)C)NC(=O)[C@@H]1CCCN1C(=O)[C@@H](NC(=O)[C@H](CCC(N)=O)NC(=O)[C@H](CO)NC(=O)[C@H](CCCCN)NC(=O)[C@H](CCC(=O)O)NC(=O)[C@H](CO)NC(=O)[C@@H](NC(=O)[C@H](CCSC)NC(=O)[C@H](Cc1ccccc1)NC(=O)CNC(=O)CNC(=O)[C@@H](N)Cc1ccc(O)cc1)[C@@H](C)O)[C@@H](C)O)C(C)C)[C@@H](C)O)C(=O)N[C@H](C(=O)N[C@@H](CCCCN)C(=O)N[C@@H](CC(N)=O)C(=O)N[C@@H](C)C(=O)N[C@@H](Cc1ccc(O)cc1)C(=O)N[C@@H](CCCCN)C(=O)N[C@@H](CCCCN)C(=O)NCC(=O)N[C@@H](CCC(=O)O)C(=O)O)[C@@H](C)CC | x | n | n | x | n | x
COc1ccccc1NC(=O)c1ccc(NS(=O)(=O)c2ccc(F)c(F)c2F)cc1 | n | n[10 µM] | n | -121.5 | u | u
CCC(=O)N1CCc2cc(S(=O)(=O)CCC(=O)Nc3ccc(CC)cc3)ccc21 | n | n[10 µM] | n | u | n | n
CCC/C(O)=C1\C(=O)CC(C)(C)CC1=Nc1ccc(OC)cc1OC | n | n[10 µM] | n | -139 | n | n
